# Assay outcomes from PubChem BioAssay.
# Shown are actives, neighbours in structure and some others; about 18% of the full set was active somewhere.
# DT40 TDP1 CPT: qHTS for Inhibitors of human tyrosyl-DNA phosphodiesterase 1 (TDP1): qHTS in cells in presence of CPT. chicken DT40 Tdp1-/-;hTDP1 cells + 20 nM CPT, ATP luminescence, 48 h. Potency, µM (highest dose often 46.2 µM), inactives show top-dose activity change, negative = growth inhibition, actives largely listed as inhibitors. actives 12% (n = 420,000). AID 686979, 2013; also: potency is read from the fitted curve at half-maximal effect; % is scaled to controls: 0 for no effect and ±100 for the full control effect; nearly all actives have a fitted effect of over 55% in size
#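 Chicken DT40 Tdp1-/- cells complemented with human TDP1, 400 cells/well, exposed to compounds plus 20 nM camptothecin for at least 48 h at 37 C; viability read as ATP content by CellTiter-Glo luminescence.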
# TGFb SMAD3 inh: qHTS for Inhibitors of TGF-b; HepG2 CAGA-GFP TGF-b/SMAD3 reporter, GFP fluorescence, 18 h; TGF-beta stimulated, 500 pg/mL final; Potency, µM (highest dose often 46.1 µM), inactives show at the highest dose activity, negative = inhibition, hits mostly inhibitors; actives 1.2% (n = 410,000); also: potency is read from the fitted curve at half-maximal effect; % is scaled to controls: 0 for no effect and ±100 for the full control effect; nearly all actives have a fitted effect of over 65% in size
#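 HEPG2 CAGA-GFP cells (1000/well, DMEM with 1% FBS) were pre-incubated 2 h at 37 degrees C, given compound by pin tool, then stimulated with TGF-beta at 500 pg/mL final for 18 h before per-cell GFP fluorescence imaging.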
# DT40 TDP1 no CPT: qHTS for Inhibitors of human tyrosyl-DNA phosphodiesterase 1 (TDP1): qHTS in cells in absence of CPT; DT40 Tdp1-/- hTDP1 cells, no CPT, ATP luminescence, 48 h; Potency, µM (titrated, usually from 46.2 µM), without a hit: at the highest dose activity change, negative = growth inhibition, actives largely listed as inhibitors; actives 15% (n = 420,000); also: potency is read from the fitted curve at half-maximal effect; % is scaled to controls: 0 for no effect and ±100 for the full control effect; nearly all actives have a fitted effect of over 55% in size
#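 No-CPT arm: Tdp1-/-;hTDP1 DT40 cells (400/well) plus compounds, incubated ≥48 hr at 37 °C. Readout CellTiter-Glo luminescence.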
# HepG2 viability: qHTS for Inhibitors of TGF-b: Cytotox Counterscreen; HepG2 CAGA-GFP viability, ATP luminescence, 18 h; Potency, µM (top dose mostly 46.1 µM), for the others: top-dose activity change, negative = cytotoxicity, usual class: cytotoxic; actives 0.76% (n = 410,000); also: potency is read from the fitted curve at half-maximal effect
#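 HepG2 CAGA-GFP cells (1000/well, DMEM with 1% FBS) received compound, then TGF-beta at 500 pg/mL final, and were incubated 18 hours at 37 degrees C. Viability was read by CellTiter-Glo luminescence. Media-only wells were set as complete cell-killing and DMSO as no toxicity.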
# TDP1 inh: qHTS Assay for Inhibitors of Tyrosyl-DNA Phosphodiesterase (TDP1); Tyrosyl-DNA phosphodiesterase 1 (Homo sapiens), Q9NUW8; recombinant TDP1, AlphaScreen DNA substrate cleavage; Potency, µM (series often up to 130 µM), inactives show at the highest dose activity change, negative = inhibition, actives largely listed as inhibitors; actives 0.28% (n = 350,000); also: potency is read from the fitted curve at half-maximal effect; % is scaled to controls: 0 for no effect and ±100 for the full control effect; nearly all actives have a fitted effect of over 40% in size
# Target sequence (Q9NUW8 whole entry, looked up): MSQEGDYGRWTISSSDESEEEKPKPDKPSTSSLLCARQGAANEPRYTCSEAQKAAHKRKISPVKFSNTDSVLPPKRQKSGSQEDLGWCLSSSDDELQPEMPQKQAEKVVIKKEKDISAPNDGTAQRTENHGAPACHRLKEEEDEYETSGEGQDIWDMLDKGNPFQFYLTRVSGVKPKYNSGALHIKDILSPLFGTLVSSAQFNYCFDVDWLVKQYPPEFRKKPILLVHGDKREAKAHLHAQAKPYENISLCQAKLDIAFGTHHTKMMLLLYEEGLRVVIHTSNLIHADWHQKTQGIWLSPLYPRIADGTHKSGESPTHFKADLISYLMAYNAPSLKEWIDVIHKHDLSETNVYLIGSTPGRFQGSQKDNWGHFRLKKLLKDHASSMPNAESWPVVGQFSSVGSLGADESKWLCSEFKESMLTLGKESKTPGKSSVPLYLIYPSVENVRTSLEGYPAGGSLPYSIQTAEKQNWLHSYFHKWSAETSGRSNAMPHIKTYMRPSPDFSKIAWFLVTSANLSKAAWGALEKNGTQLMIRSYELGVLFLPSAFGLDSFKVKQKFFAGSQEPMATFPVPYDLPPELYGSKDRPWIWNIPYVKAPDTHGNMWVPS
#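 Enzyme-compound mixtures sat 15 min at room temperature, followed by a 5 min reaction with 15 nM final substrate and 10 min with AlphaScreen beads. Recombinant human Tdp1 was used at 1 nM final.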
# IL-1B inflam inh: qHTS for Inhibitors of Inflammasome Signaling: IL-1-beta AlphaLISA Primary Screen. AID 743279, 2014. activity change, % at 57.5 µM. actives 4.7% (n = 360,000). THP-1 LPS/ATP IL-1B secretion, AlphaLISA, 16 h; stronger effect = lower value; in the data active = activity change below about -50%; inconclusive = mostly about -30% to -49%; also: % is scaled to controls: 0 for no effect and ±100 for the full control effect
#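 Secreted IL-1B measured by AlphaLISA bead assay after 16 h compound exposure of THP-1 cells; compounds (final up to 57.5 uM) added 1 h before LPS (250 ng/mL) and ATP (1.25 mM) stimulation; lower signal means less secretion.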
# * hit, by the source's call; ? = inconclusive; nt = no result shown; [ ] = another dose, or the depositor's remark. Unless noted, calls follow the shape of the dose curve; as a rule, active = well fitted curve in the direction sought with a large enough effect; inconclusive = small, poorly fitted or top-dose-only effect, or another doubt; inactive = no such curve, though single readings can be large; an effect the other way counts as inactive or inconclusive.
SMILES,DT40 TDP1 CPT,TGFb SMAD3 inh,DT40 TDP1 no CPT,HepG2 viability,TDP1 inh,IL-1B inflam inh
Cc1noc(C)c1S(=O)(=O)N(C)C[C@H]1Oc2c(NC(=O)Nc3ccc(C(F)(F)F)cc3)cccc2C(=O)N([C@H](C)CO)C[C@@H]1C,-106%,?,23µM*,-9%,0%,-21
CC(C)Nc1nc(Nc2ccccc2Cl)c2sccc2n1,23µM*,-36%,23µM*,-37%,nt,-63*
O=C(NCC(O)c1ccc([N+](=O)[O-])cc1)C1=COCCO1 (stereo unspecified),2%,0%,-1%,-12%,-1%,-6
COc1ccc(/C=C/c2nc(C#N)c(N3CCC(C)CC3)o2)cc1OC,16µM*,?,23µM*,-17%,2%,nt
CCCC1OC(c2cc3c(cc2Cl)OCO3)OCC1CC (stereo unspecified),-8%,?,?,-17%,nt,11
CC(C)NCC(=O)Nc1c2c(nc3ccccc13)CCC2,-23%,2%,-12%,-1%,0%,27
CN(c1ccccc1)S(=O)(=O)c1ccc(Cl)c(C(=O)Nc2ccc(-c3nc4ccccc4[nH]3)cc2)c1,18µM*,-1%,18µM*,4%,1%,11
CCCCCCCCCCCCCCCC[n+]1ccc(C)c2ccccc21,0.71µM*,7.1µM*,0.79µM*,11µM*,nt,nt
Cc1ccc2c(Cl)cc(Cl)c(OCC(=O)Nc3cccc(S(N)(=O)=O)c3)c2n1,-11%,-21%,-18%,-27%,1%,?
CNC(=S)N1N=C(c2cccs2)CC1c1ccc(F)cc1 (stereo unspecified),-19%,-14%,-17%,11%,nt,-51*
Cc1ccccc1C(=O)Nc1cc(S(=O)(=O)N2CCOCC2)ccc1N1CCN(C)CC1,1%,0%,7%,3%,1%,-12
CCN(CC)CCCN(C(=O)c1ccc(OC)cc1)c1nc(-c2ccc(OC)cc2)cs1,?,?,?,-53%,nt,nt
C/C=C/C/C=C/CCC(=O)[C@H]1O[C@H]1C(N)=O,nt,nt,nt,nt,7%,nt
COCCOc1ccc(C(F)(F)F)cc1NC(=O)COC(=O)c1cc([N+](=O)[O-])ccc1N1CCOCC1,15µM*,-7%,23µM*,35%,3%,-16
CCn1cc(C(=O)NCc2ccccc2Cl)c(=O)c2cc(S(=O)(=O)N3CCc4ccccc4C3)ccc21,-18%,-24%,?,-14%,-2%,nt
CN(C)CCCN1c2ccccc2Sc2ccc(C(F)(F)F)cc21,?,13%,24µM*,-53%,8%,-62*
O=C(NCCc1ccc(Cl)cc1)c1ccc(Cn2c(=O)[nH]c3ccccc3c2=O)cc1,6.5µM*,-1%,3.7µM*,2%,28µM*,nt
COc1ccccc1N1C(=O)C=C(Sc2nc(C)cc(C)n2)C1=O,1.2µM*,11µM*,2.3µM*,11µM*,7%,-8
COC(=O)Cn1c(=NC(=O)c2cc(OC)cc(OC)c2)sc2cc(OC)ccc21,?,-10%,?,-6%,1%,18
COc1ccc(S(=O)(=O)N2CCC(c3ccncc3)CC2)cc1OC,-27%,?,?,-15%,7%,nt
COc1ccc(/C=C(\C#N)c2nc3ccccc3n2C)c(OC)c1,?,41%,?,-26%,-8%[12.3 µM],nt
CN(CC(=O)Nc1ccc(N2CCOCC2)cc1)C(=O)CCc1cc(C(C)(C)C)c(O)c(C(C)(C)C)c1,?,?,16µM*,-10%,14%,-1
COc1ccc(NC(=O)c2cc(-c3cc(C)cc(F)c3)n[nH]2)cc1OC,26µM*,0%,?,-11%,nt,?
O=C(Cc1cccc2ccccc12)N/N=C1\CCCc2ccccc21,?,-5%,16µM*,-8%,0%,22
CN(C)C(=O)c1ccc(NC(=O)c2ccc(-c3ccc(Cl)cc3)o2)cc1,23µM*,-21%,16µM*,-3%,7%,-12
SMILES,DT40 TDP1 CPT,TGFb SMAD3 inh,DT40 TDP1 no CPT,HepG2 viability,TDP1 inh,IL-1B inflam inh
O=C(Oc1ccccc1)N1CCC2(CCCN(c3ccc(-c4ccccc4)cc3)C2)CC1,12%,nt,-28%,nt,nt,nt
CC1(C(=O)Nc2cnc3ccccc3c2)CCN1Cc1ccc2c(c1)OCCO2 (stereo unspecified),?,-6%,?,-2%,nt,0
Cc1cccc(N=Nc2c(N)n[nH]c2-c2ccc(Cl)cc2)c1,?,?,?,-20%,7%,-54*
C[C@H](O)[C@@H]1C(=O)N2CCc3c([nH]c4ccccc34)[C@@H]2C[C@@H]1N(C)C(=O)Nc1ccccc1,-24%,-4%,?,-16%,nt,-10
CN(C)CCCN(C(=O)c1nc2ccccc2s1)c1nc2ccc(F)cc2s1,3.7µM*,-2%,5.8µM*,6%,nt,-13
CCc1cc2cc(C(=O)N3CCN(c4ccccc4)CC3)sc2s1,-14%,10%,?,-4%,3%,12
O=C(NNC(=O)c1cc(Cl)ccc1O)c1cccc(S(=O)(=O)N2CCOCC2)c1,?,-19%,?,-35%,nt,45
CCCOc1ccc(F)cc1-c1cc(C(=O)NCc2cccc(C(F)(F)F)c2)[nH]n1,21µM*,?,18µM*,-18%,nt,-25
COc1cc(S(=O)(=O)N2CCN(Cc3ccc4c(c3)OCO4)CC2)c(C)cc1C,15µM*,?,?,-30%,5%,-20
